# Laboratory results reported in article PMC7862700, “An all-to-all approach to the identification of sequence-specific readers for epigenetic DNA modifications on cytosine”.
# Tests used:
# Assay in all cases: DAPPL (digital affinity profiling via proximity ligation, sequencing); 10 mM Tris-HCl pH 7.5, 50 mM NaCl, 1 mM DTT, 4% glycerol, room temperature, 30 min; GST-TFs on glutathione beads, 16-mer random dsDNA library, 0.1% formaldehyde crosslink after washing; high values mean tight binding
# [1] = target: T1, FLI1 (Homo sapiens, UniProt Q01543 1-452); conditions: protein: recombinant; tags: N-terminal GST; dsDNA, one strand shown
# T1 sequence: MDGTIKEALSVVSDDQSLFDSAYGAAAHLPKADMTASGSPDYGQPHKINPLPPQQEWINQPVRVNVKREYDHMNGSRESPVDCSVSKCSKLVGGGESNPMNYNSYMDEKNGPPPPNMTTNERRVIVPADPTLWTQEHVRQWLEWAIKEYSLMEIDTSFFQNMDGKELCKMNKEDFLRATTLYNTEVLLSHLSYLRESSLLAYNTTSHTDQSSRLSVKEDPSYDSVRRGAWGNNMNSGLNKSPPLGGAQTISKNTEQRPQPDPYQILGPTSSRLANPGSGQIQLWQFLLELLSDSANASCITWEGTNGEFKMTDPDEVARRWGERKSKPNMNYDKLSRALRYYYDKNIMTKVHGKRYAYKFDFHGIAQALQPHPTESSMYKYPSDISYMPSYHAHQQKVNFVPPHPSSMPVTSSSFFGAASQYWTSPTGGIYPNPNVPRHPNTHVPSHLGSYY
# How it was run: (§1)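 Human transcription factors fused to GST were expressed in yeast, captured on glutathione beads, given DNA barcodes and pooled with a GST-only negative control. Pools were incubated with 200 nmole of a 16-mer random double-stranded DNA library in Tris/NaCl/DTT/glycerol buffer at room temperature for 30 min. They were then washed, crosslinked with 0.1% formaldehyde, proximity-ligated (BsaI/T4 ligase, 1 h, 37 °C), PCR-amplified and sequenced on an Illumina NextSeq500. Binding signal is each 6-mer's read frequency for a factor divided by its frequency for the GST control.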
# [2] = target: T2, ELK1 (Homo sapiens, UniProt P19419 1-428); conditions: protein: recombinant; tags: N-terminal GST; dsDNA, one strand shown
# T2 sequence: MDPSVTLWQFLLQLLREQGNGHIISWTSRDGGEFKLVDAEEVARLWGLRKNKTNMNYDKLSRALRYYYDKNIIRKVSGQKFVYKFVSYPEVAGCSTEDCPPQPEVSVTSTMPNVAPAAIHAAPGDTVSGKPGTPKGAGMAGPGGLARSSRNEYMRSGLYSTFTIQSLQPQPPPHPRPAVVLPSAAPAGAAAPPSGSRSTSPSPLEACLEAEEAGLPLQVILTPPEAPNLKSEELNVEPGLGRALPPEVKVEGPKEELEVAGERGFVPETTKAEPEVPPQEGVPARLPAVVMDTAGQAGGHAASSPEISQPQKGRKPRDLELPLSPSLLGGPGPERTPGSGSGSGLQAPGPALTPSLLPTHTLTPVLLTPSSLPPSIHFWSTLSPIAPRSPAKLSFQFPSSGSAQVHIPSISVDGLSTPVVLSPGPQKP
# How it was run: as §1
# [3] = target: T3, GABPA (Homo sapiens, UniProt Q06546 1-454); conditions: protein: recombinant; tags: N-terminal GST; dsDNA, one strand shown
# T3 sequence: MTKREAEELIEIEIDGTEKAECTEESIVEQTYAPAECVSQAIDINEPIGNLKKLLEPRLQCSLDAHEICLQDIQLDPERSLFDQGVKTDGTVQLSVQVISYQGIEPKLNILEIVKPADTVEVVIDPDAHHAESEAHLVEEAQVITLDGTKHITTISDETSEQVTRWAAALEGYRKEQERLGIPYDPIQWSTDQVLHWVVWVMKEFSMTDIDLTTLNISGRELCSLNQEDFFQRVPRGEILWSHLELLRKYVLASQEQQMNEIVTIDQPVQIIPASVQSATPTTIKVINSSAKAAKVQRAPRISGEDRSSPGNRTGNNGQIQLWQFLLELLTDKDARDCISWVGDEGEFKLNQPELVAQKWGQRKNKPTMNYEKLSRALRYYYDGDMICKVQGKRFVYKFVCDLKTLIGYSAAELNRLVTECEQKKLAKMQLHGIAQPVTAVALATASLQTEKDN
# How it was run: as §1
# [4] = target: T4, ERG (Homo sapiens, UniProt P11308 1-479); conditions: protein: recombinant; tags: N-terminal GST; dsDNA, one strand shown
# T4 sequence: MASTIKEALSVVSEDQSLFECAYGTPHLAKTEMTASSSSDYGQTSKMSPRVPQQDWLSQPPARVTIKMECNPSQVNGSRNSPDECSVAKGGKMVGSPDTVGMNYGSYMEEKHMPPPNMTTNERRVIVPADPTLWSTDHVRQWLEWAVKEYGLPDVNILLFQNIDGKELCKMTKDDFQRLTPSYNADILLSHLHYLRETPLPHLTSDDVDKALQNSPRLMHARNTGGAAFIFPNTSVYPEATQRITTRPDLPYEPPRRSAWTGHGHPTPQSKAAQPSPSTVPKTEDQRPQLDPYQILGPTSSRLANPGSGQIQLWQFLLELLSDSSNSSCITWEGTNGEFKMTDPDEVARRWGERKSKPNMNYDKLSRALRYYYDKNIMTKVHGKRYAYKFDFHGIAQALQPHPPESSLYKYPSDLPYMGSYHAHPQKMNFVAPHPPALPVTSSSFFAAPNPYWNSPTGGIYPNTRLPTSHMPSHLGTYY
# How it was run: as §1
# [5] = target: ELF1 (Homo sapiens, UniProt P32519 1-619); conditions: protein: recombinant; tags: N-terminal GST; dsDNA, one strand shown
# How it was run: as §1
# [6] = target: T5, EHF (Homo sapiens, UniProt Q9NZC4 1-300); conditions: protein: recombinant; tags: N-terminal GST; dsDNA, one strand shown
# T5 sequence: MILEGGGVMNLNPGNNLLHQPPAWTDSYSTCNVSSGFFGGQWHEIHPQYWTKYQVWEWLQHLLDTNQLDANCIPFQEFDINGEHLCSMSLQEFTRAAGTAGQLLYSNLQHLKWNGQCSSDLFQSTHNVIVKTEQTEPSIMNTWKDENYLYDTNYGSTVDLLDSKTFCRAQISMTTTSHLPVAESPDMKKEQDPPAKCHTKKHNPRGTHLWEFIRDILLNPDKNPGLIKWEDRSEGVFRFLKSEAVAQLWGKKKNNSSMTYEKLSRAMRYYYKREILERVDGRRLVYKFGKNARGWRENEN
# How it was run: as §1
# [7] = target: SPI1 (Homo sapiens, UniProt P17947 1-270); conditions: protein: recombinant; tags: N-terminal GST; dsDNA, one strand shown
# How it was run: as §1
# [8] = target: SPIB (Homo sapiens, UniProt Q01892 1-262); conditions: protein: recombinant; tags: N-terminal GST; dsDNA, one strand shown
# How it was run: as §1
# [9] = target: T6, ELK3 (Homo sapiens, UniProt P41970 1-407); conditions: protein: recombinant; tags: N-terminal GST; dsDNA, one strand shown
# T6 sequence: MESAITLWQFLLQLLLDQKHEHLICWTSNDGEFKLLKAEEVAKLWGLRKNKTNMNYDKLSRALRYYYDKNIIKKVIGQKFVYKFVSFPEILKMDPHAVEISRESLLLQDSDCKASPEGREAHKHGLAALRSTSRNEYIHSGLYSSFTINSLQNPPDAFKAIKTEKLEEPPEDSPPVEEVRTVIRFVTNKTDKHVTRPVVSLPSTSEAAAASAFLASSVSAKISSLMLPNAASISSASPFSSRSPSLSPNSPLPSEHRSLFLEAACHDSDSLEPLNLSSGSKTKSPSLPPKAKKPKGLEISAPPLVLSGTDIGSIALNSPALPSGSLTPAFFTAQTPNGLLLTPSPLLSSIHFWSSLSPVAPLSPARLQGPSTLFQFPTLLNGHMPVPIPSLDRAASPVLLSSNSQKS
# How it was run: as §1
# [10] = target: T7, FEV (Homo sapiens, UniProt Q99581 1-238); conditions: protein: recombinant; tags: N-terminal GST; dsDNA, one strand shown
# T7 sequence: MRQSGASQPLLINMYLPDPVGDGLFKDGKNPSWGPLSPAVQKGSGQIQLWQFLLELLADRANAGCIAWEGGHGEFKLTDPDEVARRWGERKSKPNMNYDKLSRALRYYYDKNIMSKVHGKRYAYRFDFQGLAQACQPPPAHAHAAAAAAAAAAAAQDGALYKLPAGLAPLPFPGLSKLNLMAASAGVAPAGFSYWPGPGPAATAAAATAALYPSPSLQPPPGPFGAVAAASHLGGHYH
# How it was run: as §1
# [11] = target: ETV5 (Homo sapiens, UniProt P41161 1-510); conditions: protein: recombinant; tags: N-terminal GST; dsDNA, one strand shown
# How it was run: as §1
# [12] = target: HSF1 (Homo sapiens, UniProt Q00613 1-529); conditions: protein: recombinant; tags: N-terminal GST; chain copies: 3; dsDNA, one strand shown
# How it was run: as §1
# [13] = target: T8, SPIC (Homo sapiens, UniProt Q8N5J4 1-248); conditions: protein: recombinant; tags: N-terminal GST; dsDNA, one strand shown
# T8 sequence: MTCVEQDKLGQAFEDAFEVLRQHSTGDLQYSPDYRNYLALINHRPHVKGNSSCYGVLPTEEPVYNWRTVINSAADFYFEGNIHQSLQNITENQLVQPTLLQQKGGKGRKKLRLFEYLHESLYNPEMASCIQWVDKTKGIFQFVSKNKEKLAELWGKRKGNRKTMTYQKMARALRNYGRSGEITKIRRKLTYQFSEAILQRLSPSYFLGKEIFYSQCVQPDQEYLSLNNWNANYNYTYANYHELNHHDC
# How it was run: as §1
# [14] = target: ELF4 (Homo sapiens, UniProt Q99607 1-663); conditions: protein: recombinant; tags: N-terminal GST; dsDNA, one strand shown
# How it was run: as §1
# [15] = target: T9, ELK4 (Homo sapiens, UniProt P28324-2 1-405); conditions: protein: recombinant; tags: N-terminal GST; dsDNA, one strand shown
# T9 sequence: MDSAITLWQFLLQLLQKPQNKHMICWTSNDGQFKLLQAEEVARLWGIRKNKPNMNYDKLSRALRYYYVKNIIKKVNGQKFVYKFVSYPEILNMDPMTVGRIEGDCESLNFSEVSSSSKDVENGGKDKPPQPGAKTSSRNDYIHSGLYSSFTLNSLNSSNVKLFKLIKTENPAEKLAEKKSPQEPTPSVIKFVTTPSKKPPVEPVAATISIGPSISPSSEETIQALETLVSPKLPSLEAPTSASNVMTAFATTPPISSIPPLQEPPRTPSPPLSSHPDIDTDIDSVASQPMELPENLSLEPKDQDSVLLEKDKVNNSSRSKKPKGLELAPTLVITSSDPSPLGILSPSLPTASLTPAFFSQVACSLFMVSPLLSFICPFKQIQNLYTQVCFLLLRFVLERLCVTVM
# How it was run: as §1
# [16] = target: T10, ETV2 (Homo sapiens, UniProt O00321 1-342); conditions: protein: recombinant; tags: N-terminal GST; dsDNA, one strand shown
# T10 sequence: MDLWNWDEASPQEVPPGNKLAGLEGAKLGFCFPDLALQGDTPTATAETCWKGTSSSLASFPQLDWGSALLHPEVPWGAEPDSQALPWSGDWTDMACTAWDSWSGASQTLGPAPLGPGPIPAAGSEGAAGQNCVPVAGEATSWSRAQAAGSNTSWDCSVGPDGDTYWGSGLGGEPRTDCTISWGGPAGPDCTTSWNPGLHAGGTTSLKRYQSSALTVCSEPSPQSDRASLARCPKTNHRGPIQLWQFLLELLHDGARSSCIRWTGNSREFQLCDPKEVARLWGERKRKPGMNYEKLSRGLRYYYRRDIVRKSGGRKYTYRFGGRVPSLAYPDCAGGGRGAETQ
# How it was run: as §1
# [17] = target: T11, ELF3 (Homo sapiens, UniProt P78545 1-371); conditions: protein: recombinant; tags: N-terminal GST; dsDNA, one strand shown
# T11 sequence: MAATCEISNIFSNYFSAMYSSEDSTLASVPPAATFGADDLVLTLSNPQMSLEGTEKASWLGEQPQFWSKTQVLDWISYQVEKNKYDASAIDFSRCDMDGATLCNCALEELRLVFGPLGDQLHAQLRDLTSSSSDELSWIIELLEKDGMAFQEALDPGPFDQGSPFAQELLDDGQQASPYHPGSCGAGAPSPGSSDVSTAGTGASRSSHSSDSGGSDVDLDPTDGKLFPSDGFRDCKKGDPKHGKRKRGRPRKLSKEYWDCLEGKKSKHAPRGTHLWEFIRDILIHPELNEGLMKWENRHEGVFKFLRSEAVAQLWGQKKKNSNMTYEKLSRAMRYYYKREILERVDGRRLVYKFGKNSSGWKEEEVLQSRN
# How it was run: as §1
# [18] = target: CRX (Homo sapiens, UniProt O43186 1-299); conditions: protein: recombinant; tags: N-terminal GST; dsDNA, one strand shown
# How it was run: as §1
# [19] = target: ETV1 (Homo sapiens, UniProt P50549 1-477); conditions: protein: recombinant; tags: N-terminal GST; dsDNA, one strand shown
# How it was run: as §1
# ELF1, sequence (P32519 whole entry): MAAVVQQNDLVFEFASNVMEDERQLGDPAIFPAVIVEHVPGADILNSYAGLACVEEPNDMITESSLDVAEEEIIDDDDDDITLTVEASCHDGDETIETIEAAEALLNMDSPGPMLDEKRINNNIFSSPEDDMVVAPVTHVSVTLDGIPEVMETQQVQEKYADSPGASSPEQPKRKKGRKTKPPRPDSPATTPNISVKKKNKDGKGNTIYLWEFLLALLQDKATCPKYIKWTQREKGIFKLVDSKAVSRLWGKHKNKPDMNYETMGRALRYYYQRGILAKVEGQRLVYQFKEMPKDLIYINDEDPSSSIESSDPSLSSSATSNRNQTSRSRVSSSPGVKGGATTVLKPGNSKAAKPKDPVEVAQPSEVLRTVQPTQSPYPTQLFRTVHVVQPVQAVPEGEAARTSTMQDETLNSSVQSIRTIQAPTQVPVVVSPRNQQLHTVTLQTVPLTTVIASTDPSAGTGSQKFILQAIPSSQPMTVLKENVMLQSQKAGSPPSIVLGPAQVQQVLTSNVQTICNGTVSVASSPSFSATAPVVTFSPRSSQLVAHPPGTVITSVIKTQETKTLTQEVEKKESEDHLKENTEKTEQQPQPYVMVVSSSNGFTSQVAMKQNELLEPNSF
# SPIB, sequence (Q01892 whole entry): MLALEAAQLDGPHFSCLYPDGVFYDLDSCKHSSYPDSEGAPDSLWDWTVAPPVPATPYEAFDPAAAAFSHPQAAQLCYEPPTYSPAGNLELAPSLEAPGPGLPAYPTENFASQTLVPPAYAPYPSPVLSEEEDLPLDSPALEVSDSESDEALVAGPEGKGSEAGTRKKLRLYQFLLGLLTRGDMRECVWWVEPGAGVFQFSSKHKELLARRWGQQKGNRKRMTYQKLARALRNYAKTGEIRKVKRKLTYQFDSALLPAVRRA
# ELF4, sequence (Q99607 whole entry): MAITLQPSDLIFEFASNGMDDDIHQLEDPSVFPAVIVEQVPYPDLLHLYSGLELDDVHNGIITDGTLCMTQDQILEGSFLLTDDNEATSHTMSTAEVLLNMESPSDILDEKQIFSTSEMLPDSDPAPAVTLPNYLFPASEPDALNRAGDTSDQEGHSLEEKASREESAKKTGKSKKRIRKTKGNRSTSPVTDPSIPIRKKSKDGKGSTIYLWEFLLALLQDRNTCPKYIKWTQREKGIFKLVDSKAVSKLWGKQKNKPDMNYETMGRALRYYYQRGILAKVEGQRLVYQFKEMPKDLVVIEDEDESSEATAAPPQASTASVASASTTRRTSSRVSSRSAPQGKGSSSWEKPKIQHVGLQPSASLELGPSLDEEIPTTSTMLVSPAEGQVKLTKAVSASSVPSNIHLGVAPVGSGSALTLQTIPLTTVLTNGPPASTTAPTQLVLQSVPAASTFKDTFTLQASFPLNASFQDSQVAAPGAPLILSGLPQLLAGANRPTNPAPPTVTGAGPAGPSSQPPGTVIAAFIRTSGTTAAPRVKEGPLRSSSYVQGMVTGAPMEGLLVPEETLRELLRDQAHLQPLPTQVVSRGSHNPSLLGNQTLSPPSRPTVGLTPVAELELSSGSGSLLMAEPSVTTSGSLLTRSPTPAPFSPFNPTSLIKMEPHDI
# ETV5, sequence (P41161 whole entry): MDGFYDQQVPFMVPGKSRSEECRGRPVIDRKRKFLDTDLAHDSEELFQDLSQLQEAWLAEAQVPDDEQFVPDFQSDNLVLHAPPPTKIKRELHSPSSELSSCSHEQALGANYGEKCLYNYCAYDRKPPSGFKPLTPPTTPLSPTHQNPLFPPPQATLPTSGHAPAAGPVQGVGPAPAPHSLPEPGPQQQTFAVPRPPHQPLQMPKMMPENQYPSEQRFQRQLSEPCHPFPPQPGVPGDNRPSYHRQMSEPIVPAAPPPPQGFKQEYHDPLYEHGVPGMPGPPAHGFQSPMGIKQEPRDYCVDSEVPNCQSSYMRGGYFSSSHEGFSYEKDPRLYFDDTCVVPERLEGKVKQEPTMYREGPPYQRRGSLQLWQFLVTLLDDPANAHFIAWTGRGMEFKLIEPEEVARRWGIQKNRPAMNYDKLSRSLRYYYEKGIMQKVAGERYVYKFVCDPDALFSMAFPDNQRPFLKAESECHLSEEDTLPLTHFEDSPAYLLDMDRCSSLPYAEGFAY
# CRX, sequence (O43186 whole entry): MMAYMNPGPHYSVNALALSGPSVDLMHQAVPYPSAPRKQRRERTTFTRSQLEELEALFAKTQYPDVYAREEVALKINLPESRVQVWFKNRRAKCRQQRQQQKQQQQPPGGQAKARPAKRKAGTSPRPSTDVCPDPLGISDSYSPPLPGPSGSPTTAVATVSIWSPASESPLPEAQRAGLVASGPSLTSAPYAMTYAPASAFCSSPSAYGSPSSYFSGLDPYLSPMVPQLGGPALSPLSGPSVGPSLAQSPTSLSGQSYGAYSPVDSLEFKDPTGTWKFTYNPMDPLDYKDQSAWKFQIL
# ETV1, sequence (P50549 whole entry): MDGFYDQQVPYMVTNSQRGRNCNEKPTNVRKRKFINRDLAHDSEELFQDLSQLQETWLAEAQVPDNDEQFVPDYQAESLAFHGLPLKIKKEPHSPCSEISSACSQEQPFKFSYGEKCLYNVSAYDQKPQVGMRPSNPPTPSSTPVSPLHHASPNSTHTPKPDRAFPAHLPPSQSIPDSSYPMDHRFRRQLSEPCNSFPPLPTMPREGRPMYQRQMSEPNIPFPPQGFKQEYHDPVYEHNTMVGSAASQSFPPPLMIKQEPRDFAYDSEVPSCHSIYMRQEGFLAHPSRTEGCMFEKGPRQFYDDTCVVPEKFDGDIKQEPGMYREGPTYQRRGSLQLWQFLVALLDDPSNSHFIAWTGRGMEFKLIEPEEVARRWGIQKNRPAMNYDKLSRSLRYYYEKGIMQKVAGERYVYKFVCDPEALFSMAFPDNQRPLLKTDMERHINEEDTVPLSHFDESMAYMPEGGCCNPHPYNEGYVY
# HSF1, sequence (Q00613 whole entry): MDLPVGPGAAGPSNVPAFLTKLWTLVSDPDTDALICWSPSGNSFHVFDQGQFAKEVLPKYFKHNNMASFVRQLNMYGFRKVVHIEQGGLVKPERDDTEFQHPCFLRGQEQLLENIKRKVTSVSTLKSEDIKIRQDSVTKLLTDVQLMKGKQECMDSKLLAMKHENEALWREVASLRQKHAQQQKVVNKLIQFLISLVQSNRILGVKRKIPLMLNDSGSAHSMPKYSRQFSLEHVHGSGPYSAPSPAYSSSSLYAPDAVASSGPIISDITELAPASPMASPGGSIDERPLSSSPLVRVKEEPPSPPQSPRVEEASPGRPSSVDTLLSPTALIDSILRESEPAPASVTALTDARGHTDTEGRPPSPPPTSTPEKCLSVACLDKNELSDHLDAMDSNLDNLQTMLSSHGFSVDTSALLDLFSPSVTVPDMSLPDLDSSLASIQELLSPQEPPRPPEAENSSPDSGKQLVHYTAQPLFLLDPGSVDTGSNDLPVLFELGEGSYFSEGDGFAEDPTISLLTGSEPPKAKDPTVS
sequence,measurement,setting,value
CACTTT,binding signal,[1],"1.25 fold enrichment (6-mer frequency, TF over GST control)"
same,binding signal,[2],"1.33 fold enrichment (6-mer frequency, TF over GST control)"
same,binding signal,[3],"1.21 fold enrichment (6-mer frequency, TF over GST control)"
same,binding signal,[4],"1.26 fold enrichment (6-mer frequency, TF over GST control)"
same,binding signal,[5],"1.35 fold enrichment (6-mer frequency, TF over GST control)"
same,binding signal,[6],"1.36 fold enrichment (6-mer frequency, TF over GST control)"
same,binding signal,[7],"1.39 fold enrichment (6-mer frequency, TF over GST control)"
same,binding signal,[8],"1.37 fold enrichment (6-mer frequency, TF over GST control)"
same,binding signal,[9],"1.29 fold enrichment (6-mer frequency, TF over GST control)"
same,binding signal,[10],"1.18 fold enrichment (6-mer frequency, TF over GST control)"
same,binding signal,[11],"1.38 fold enrichment (6-mer frequency, TF over GST control)"
same,binding signal,[12],"1.17 fold enrichment (6-mer frequency, TF over GST control)"
same,binding signal,[13],"1.29 fold enrichment (6-mer frequency, TF over GST control)"
same,binding signal,[14],"1.3 fold enrichment (6-mer frequency, TF over GST control)"
same,binding signal,[15],"1.34 fold enrichment (6-mer frequency, TF over GST control)"
same,binding signal,[16],"1.35 fold enrichment (6-mer frequency, TF over GST control)"
same,binding signal,[17],"1.28 fold enrichment (6-mer frequency, TF over GST control)"
same,binding signal,[18],"1.14 fold enrichment (6-mer frequency, TF over GST control)"
same,binding signal,[19],"1.3 fold enrichment (6-mer frequency, TF over GST control)"
